Experimental data as given in publication PMC4336329 (PLoS ONE, 2015).
The campaign covered roughly 310,000 compounds. About 2,200 (0.71%) showed an effect of 50% or more. The effect is printed as a negative number. The list comes from a sample in which strong results are over-represented; it also holds similar structures and randomly drawn compounds.

Biological target: human ether-à-go-go-related gene (hERG) potassium channel (human, UniProt Q12809)
Test: primary screen, population patch clamp on CHO cells stably expressing hERG; higher = less effect of the substance

Sequence of human ether-à-go-go-related gene (hERG) potassium channel (Q12809 whole entry, looked up): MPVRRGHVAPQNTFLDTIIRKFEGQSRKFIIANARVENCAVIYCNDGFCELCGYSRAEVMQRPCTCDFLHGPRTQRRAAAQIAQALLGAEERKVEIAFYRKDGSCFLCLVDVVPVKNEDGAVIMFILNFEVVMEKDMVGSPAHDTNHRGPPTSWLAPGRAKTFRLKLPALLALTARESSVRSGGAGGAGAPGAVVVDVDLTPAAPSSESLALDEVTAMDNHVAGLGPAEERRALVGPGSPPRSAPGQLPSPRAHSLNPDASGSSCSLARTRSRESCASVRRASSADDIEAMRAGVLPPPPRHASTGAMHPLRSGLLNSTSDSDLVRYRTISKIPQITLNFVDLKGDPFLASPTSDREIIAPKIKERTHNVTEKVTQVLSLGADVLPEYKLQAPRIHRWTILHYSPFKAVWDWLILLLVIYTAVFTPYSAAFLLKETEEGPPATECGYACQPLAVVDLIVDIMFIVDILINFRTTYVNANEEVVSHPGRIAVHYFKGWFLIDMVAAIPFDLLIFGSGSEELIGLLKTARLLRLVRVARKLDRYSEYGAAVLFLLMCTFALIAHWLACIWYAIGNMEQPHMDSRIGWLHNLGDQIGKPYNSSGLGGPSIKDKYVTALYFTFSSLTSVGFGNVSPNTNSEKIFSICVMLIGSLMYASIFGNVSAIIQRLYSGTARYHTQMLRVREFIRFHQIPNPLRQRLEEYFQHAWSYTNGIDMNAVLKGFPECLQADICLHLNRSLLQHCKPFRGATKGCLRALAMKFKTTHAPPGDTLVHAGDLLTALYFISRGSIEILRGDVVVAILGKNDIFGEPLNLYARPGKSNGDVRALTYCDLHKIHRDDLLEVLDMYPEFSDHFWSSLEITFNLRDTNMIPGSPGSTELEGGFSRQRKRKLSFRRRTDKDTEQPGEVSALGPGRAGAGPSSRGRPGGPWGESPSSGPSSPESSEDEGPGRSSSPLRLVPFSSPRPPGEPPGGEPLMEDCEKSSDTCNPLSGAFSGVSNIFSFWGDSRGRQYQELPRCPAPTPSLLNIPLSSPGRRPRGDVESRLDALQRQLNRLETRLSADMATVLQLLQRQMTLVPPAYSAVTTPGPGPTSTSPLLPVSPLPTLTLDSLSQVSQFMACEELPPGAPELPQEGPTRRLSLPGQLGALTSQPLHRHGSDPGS

Compound	hERG current change (%, negative = inhibition) at 1uM
CCCn1c(=N)n(CC(O)c2ccc(C)cc2)c2ccccc21.Cl (stereo not shown)	-14.9%
COc1ccccc1C(=O)C1CCCN(Cc2cccc3nccnc23)C1 (stereo not shown)	-45%
CCC1=Nc2ccccc2NC2=C1C(=O)CCC2.Cl	-18.7%
Cc1cccc(NC(=O)CN2CCN(C(=O)C3CCN(C(=O)/C=C/c4ccccc4)CC3)CC2)c1C	-56.6%
NC(=O)c1c(NC(=O)Cn2cc([N+](=O)[O-])cn2)sc2c1CCCC2	2.68%
N=c1c(C(=O)NCc2ccco2)cc2c(=O)n3ccccc3nc2n1Cc1ccccc1	-81.6%
CC(C)N(Cc1nc(-c2ccc(Cl)cc2)no1)C(=O)CN(C)S(=O)(=O)c1ccc(Cl)cc1	-5.47%
CCOC(=O)/C=C/C(=O)Nc1ccc(S(=O)(=O)Nc2cc(C)on2)cc1	10.3%
CCNC1=C(Cl)C(=O)c2ccccc2C1=O	14.3%
Cn1c(SCC(=O)Nc2ccc3c(c2)OCCO3)nnc1-c1ccccn1	6.5%
Cc1c(NC(=O)/C(C#N)=C/c2ccccc2)c(=O)n(-c2ccccc2)n1C	8.78%
COc1cc(C2C(C#N)=C(N)Oc3cc(C)oc(=O)c32)cc(OC)c1OC (stereo not shown)	20.5%
CC(C)COC(=O)CCNc1n[nH]c(=O)[nH]c1=O	3.64%
CC(=O)c1ccc(NC(=O)COC(=O)c2c[nH]c3ccccc23)cc1	14.4%
Cl.O=C(NC(=S)NC1CCN(Cc2ccccc2)CC1)c1ccc(F)cc1	-57.5%
O=C(COC(=O)Cc1ccsc1)Nc1cccc(Cl)c1	0.601%
Cc1nnsc1C(=O)N1CCCC(N2CCN(c3ccc(F)cc3)CC2)C1 (stereo not shown)	12.3%
OCCC1CN(CCCc2ccccc2)CCN1Cc1ccc(F)cc1 (stereo not shown)	-12.1%
CCN1CCN(c2c(Cl)cccc2NC(=O)c2ccc([N+](=O)[O-])cc2)CC1	-15.9%
c1ccc(-c2nc(NCCCN3CCOCC3)c3ccccc3n2)cc1	3.18%

Compound	hERG current change (%, negative = inhibition) at 1uM
CN(C(=O)CCN1C(=O)c2ccccc2C1=O)c1ccccc1	15.8%
CCOc1ccc(CSC2=NCCN2)cc1Cl.Cl	-4.54%
CCN1/C(=C/C(C)=C/c2sc3ccccc3[n+]2CC)Sc2ccccc21.[I-]	10.6%
O=C(O)CCC(=O)Nc1cccc(-c2csc(-c3ccccc3)n2)c1	4.25%
Cc1cccc(OCC(=O)Nc2ccncc2)c1	6.41%
O=C(Nc1cc(C(F)(F)F)ccc1Cl)C(NCc1ccccc1)c1ccccc1 (stereo not shown)	15.6%
Cc1ccc(NC(=O)CN2CCC(C(=O)c3ccc(F)cc3)CC2)cc1	-50.1%
COc1ccc2c(C=O)c[nH]c2c1	6.81%
CCOCCCNc1nc2c(C)cccn2c(=O)c1/C=C1\SC(=S)N(C(C)CC)C1=O (stereo not shown)	10.1%
Cc1ccccc1NCc1ccc(O)c2ncccc12	8.46%
O=C(C[n+]1cccc2ccccc21)c1ccccc1.[Br-]	8.9%
COCCNC(=O)C(c1cccs1)N(C(=O)Cn1nnc2ccccc21)c1ccccc1 (stereo not shown)	2.32%
CC(C)=CCOc1ccc2c(C)c(CC(=O)N3C[C@H]4C[C@@H](C3)c3cccc(=O)n3C4)c(=O)oc2c1C	-18.5%
COc1cc(CCC(=O)N2CCN(c3ccc([N+](=O)[O-])cc3)CC2)cc(OC)c1OC	-83.6%
CCOc1ccccc1C(=O)NC(C)c1ccc(-n2ccnc2)cc1 (stereo not shown)	-34.8%
CCN1C(=O)C2(C(C(=O)c3ccc(C)o3)=C(O)C(=O)N2CCCN(C)C)c2ccccc21 (stereo not shown)	14%
COc1cc(/C=C2\SC(N3CCc4ccccc4C3)=NC2=O)cc(OC)c1OC	5.93%
CC1CN(C(=S)Nc2cccc(Cl)c2Cl)CC(C)O1 (stereo not shown)	2.73%
Cc1cccc(N(C(=O)c2nsc(Cl)c2Cl)C(C(=O)NC2CCCC2)c2ccc(O)cc2)c1C (stereo not shown)	10.1%
CC(=O)c1cc(CN2CCC(n3nccc3NC(=O)c3ccccc3Cl)CC2)cs1	-40.5%

Compound	hERG current change (%, negative = inhibition) at 1uM
Cc1csc2nc(NC(=O)c3ccccc3)sc(=O)c12	8.93%
CC1CCCN(C(=O)Cn2nnc(-c3ccc(S(C)(=O)=O)cc3)n2)C1 (stereo not shown)	21.2%
Cc1cc(Cl)ccc1OCC(=O)NNC(=O)CCOc1ccccc1	-0.757%
O=C(NCc1ccco1)c1c2c(nc3ccccc13)CCC2	3.32%
O=C(CN1C(=O)/C(=C/c2ccccc2F)Sc2ccccc21)N1CCN(c2ccccn2)CC1	12.8%
Cc1nn(Cc2ccccc2)c(C)c1C(=O)N1CCN(CC(=O)Nc2ccccc2Cl)CC1	-13.4%
CCC(C)(C)n1nnnc1C(c1ccncc1)N1CCC(C)CC1 (stereo not shown)	-0.168%
Cc1ccc(OCC(=O)Nc2ccc3c(c2)nc(CCN2CCC(C)CC2)n3C)cc1	-53.3%
Cc1cc(N2CCOCC2)n2cc(-c3ccccc3)nc2n1	-14.6%
COc1ccccc1OCC(=O)NCCS(=O)(=O)N1CCN(c2ccc(F)cc2)CC1	-3.49%
COc1ccc(C[C@H]2CN3C(=NC[C@@H]3C(C)C)N2CCNC(=O)CCC2CCCCC2)cc1	-86%
CSc1ccc(CN2CCN(Cc3ccc([N+](=O)[O-])cc3)CC2)cc1.O=C(O)C(=O)O	-70.5%
COc1ccc(CN2C3CCC2CC(NC(=O)c2cccc(F)c2)C3)cc1 (stereo not shown)	-81.1%
CC1CCN(CCCNC(=O)C2CCC(CNS(=O)(=O)c3ccccc3)CC2)CC1 (stereo not shown)	16.3%
O=C1C2CCCCN2C(=O)N1CCN1CCN(c2ccc([N+](=O)[O-])cc2)CC1 (stereo not shown)	-69.7%
CCCn1c(=N)c(C(=O)NCc2ccc3c(c2)OCO3)cc2c(=O)n3cccc(C)c3nc21	-67.3%
O=C(OCc1ccc(F)cc1)c1cc(S(=O)(=O)N2CCCCC2)ccc1N1CCOCC1	4.59%
O=C(CN1CCN(C/C=C/c2ccccc2)CC1)NCc1ccc(Cl)cc1	-72.5%
